In PubChem BioAssay AID1209 (Sanford-Burnham Center for Chemical Genomics, 2008) one finds inhibition data, which are given here for 106 compounds.

Molecules are shown by their SMILES. Out of some 190,000 compounds screened, about 810 (0.43%) were called active. Shown is part of a subset that was picked to be rich in actives. A number with no mark means an inactive call. Rule as the data show it: active = inhibition above about 50%; inactive = the rest.

The target in this assay is Mannose-6-phosphate isomerase (Homo sapiens) (UniProt P34949). In words: MPI enzyme activity inhibition – biochemical, fluorescence intensity, coupled assay, primary screen (AID 1209).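 Also: plate controls were DMSO vehicle for no effect and wells lacking substrate for full effect.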 As to conditions: purified PMI enzyme, at 20 µM, active compounds read high.
Mannose-6-phosphate isomerase (Homo sapiens), sequence (P34949 whole entry, looked up): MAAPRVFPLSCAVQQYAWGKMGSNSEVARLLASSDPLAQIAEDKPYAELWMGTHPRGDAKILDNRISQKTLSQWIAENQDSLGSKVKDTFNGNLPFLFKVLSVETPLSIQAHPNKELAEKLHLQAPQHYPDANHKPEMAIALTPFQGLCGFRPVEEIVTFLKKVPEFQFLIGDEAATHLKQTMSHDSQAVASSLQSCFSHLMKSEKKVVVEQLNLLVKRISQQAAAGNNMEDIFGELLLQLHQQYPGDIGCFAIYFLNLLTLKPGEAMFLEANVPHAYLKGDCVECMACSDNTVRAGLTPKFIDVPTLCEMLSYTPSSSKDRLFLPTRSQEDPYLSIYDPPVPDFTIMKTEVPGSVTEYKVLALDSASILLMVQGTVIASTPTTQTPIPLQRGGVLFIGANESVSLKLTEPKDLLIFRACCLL
For `COc1cc(C(=O)O/N=C2/C=C(C)C(=O)C=C2C)cc(OC)c1OC`, the inhibition was 29.1%. For the compound `CC(=O)Nc1ccc(S(=O)(=O)Nc2ccc(C)c([N+](=O)[O-])c2)cc1`, the inhibition was 114% (active).

On to `CN(c1ccccc1)S(=O)(=O)c1cccc(C(=O)NNC(=O)c2ccccc2)c1`, for which the inhibition is 7.8%.

In the case of `Cc1ccc(C(=O)c2coc3c2C(=O)C(=O)c2ccccc2-3)cc1`, the inhibition was 72.9% (active). In the case of `COc1ccc2ccccc2c1C1CC(=O)N2CN(C3CCCCC3)CSC2=C1C#N` (stereo unspecified) it was 25.9%; in that of `CC[n+]1c(C)sc2cc(C)ccc21`, 77% (active); in that of `C=CCn1c(NC(=O)c2ccc(Br)o2)c(C(=O)OCC)sc1=S`, 50.7% (active).

For the compound `COc1ccc(N(CC(=O)Nc2ccc3c(c2)OCO3)S(C)(=O)=O)c(OC)c1`, the inhibition is -4.4%.

Turning to `O=C(N/N=C/c1ccccc1C(=O)O)C(=O)N1CCCCC1`, the inhibition was 2.7%. On to `CCOc1ccccc1N1CSC2=C(C#N)C(c3c(OC)ccc4ccccc34)CC(=O)N2C1` (stereo unspecified), for which the inhibition was 64.9% (active). For the compound `C[C@@H]1O[C@@H](OC[C@H]2O[C@@H](Oc3c(-c4ccc(O)c(O)c4)oc4cc(O)cc(O)c4c3=O)[C@H](O)[C@@H](O)[C@@H]2O)[C@H](O)[C@H](O)[C@H]1O`, the inhibition was 50.3% (active). Regarding `Cc1ccc(NS(=O)(=O)c2ccccc2[N+](=O)[O-])cc1C`, the inhibition is -10.7%. As for `CC1(C)N=C(SCC(=O)Nc2ccc(Cl)cc2Cl)C(c2ccccc2)=N1`, the inhibition is 8.5%. To `S=c1[nH]nc(-c2cccnc2)o1` belongs -18.4%. To `CCOC(=O)c1c(C)oc2c1c(C(c1cccnc1)N1CCOCC1)c(O)c1ccccc12` (stereo unspecified) belongs 22.6%. On to `O=C1NC(=S)S/C1=C\c1ccc(SCc2ccco2)o1`, for which the inhibition is 10.3%. In the case of `Cc1cc(C)c(S(=O)(=O)Nc2ccc(O)c(Sc3ncn[nH]3)c2)c(C)c1`, the inhibition was 6.8%. To `Cc1ccc(OCC(=O)Nc2ccc(-c3nc4ncccc4o3)cc2)c(C)c1` belongs 97.8% (active). To `O=C(CSc1nc2ccccc2c(=O)n1CCCN1CCOCC1)N1CCN(c2ccccc2)CC1` belongs -4.4%; to `C=CCN=c1scc(C)n1/N=C/c1ccc(O)c(O)c1`, 49.2%. For the compound `CCC(=O)Nc1cc2nn(-c3ccc(C)cc3)nc2cc1C`, the inhibition was -2.8%.

For `C=CCn1c(NC(=O)CC)c(C(=O)OCC)sc1=S`, the inhibition was 17.3%. `S=c1nc(-c2ccccc2)n(CCCn2ccnc2)c2c1CCCC2`: the inhibition was 1.7%.

`CC(=O)n1cc(Nc2ccc([N+](=O)[O-])cc2)c2ccccc21`: the inhibition was -30.8%. On to `Cc1[nH]n(-c2cccc3ccccc23)c(=O)c1C=Nc1ccc2[nH]c(=O)[nH]c2c1`, for which the inhibition is 14.6%. For the compound `CCc1ccccc1N1CSC2=C(C#N)C(c3cc(OC)c(OC)cc3OC)CC(=O)N2C1` (stereo unspecified), the inhibition is 46%. For `Brc1cccc(-c2n[nH]c(-c3ccccc3)n2)c1`, the inhibition was 18.9%. For the compound `CCOc1ccc(CNc2ccc(N3CCCC3)cc2)cc1`, the inhibition is 85.9% (active).

As for `CN1CCN(Cc2cc(COCc3ccccc3)c3cccnc3c2O)CC1`, the inhibition was 43.5%. Turning to `CCOC(=O)c1c(-c2cccs2)csc1NC(C)=O`, the inhibition is 7.1%. For the compound `O=C(c1ccc(F)cc1)c1c[nH]c(C(=O)NCCCN2CCOCC2)c1`, the inhibition is 4.5%.

`O=C1c2ccccc2C(=O)N1CCc1c[nH]c2ccc(O)cc12`: the inhibition is 22.1%. `O=C1CCN2C=Nc3cccc4ccc1c2c34`: the inhibition was 84.5% (active). As for `COc1cccc(N2C(=O)/C(=C\c3cccs3)NC2=S)c1`, the inhibition was -20.3%. Consider `Cc1snc(SCC(=O)c2ccc(F)cc2)c1C#N`, for which the inhibition is -11.6%. As for `Cc1cc2ccccc2n1CCNC(=O)c1ccccc1`, the inhibition was -10.2%. In the case of `CC1=NN(c2ccccc2)C(=O)/C1=C/C=C/C=C/N(C)C` it was 50.1% (active); in that of `CN1C(=O)SC(Nc2ccc(F)cc2)C1=O` (stereo unspecified), 3.1%. Regarding `Cc1ccc2nc(SCC(=O)N3CCOCC3)[nH]c2c1`, the inhibition was -2.9%. In the case of `CCn1c(=Nc2ccc(N3CCOCC3)cc2)ccc2ccccc21` it was 6%.

As for `COc1ccc(S(=O)(=O)N2CCOCC2)cc1OC`, the inhibition was -10.5%.

As to `Cc1cc(=O)c(C(=O)O)cn1Nc1ccc(F)cc1`, the inhibition was -5.7%.

As for `CCn1c(C)nc2cc(C(=O)OC(C(F)(F)C(F)F)C(F)(F)C(F)F)ccc21`, the inhibition was 18.2%. In the case of `CN(Cc1cccnc1)Cc1cn(C)nc1-c1ccc(Oc2ccccc2)cc1`, the inhibition was 50.7% (active). Turning to `COC(=O)C1=C(C)N(Cc2ccco2)C(=O)/C1=C\c1ccc([N+](=O)[O-])cc1`, the inhibition was -16.2%. Turning to `Nc1c(C(=O)N2CCCC2)sc2nc3c(cc12)CCCCCC3`, the inhibition is 95% (active). As for `Cc1ccc(S(=O)(=O)ON=C2CCN(S(=O)(=O)c3ccccc3)CC2)cc1`, the inhibition is 8%.

For `CCN1C(=O)c2cccc3c(N)ccc1c23`, the inhibition was 64.7% (active). To `Cc1ccc2sc(C)[n+](CCO)c2c1` belongs -7.8%; to `COc1ccc(C(=O)OCC[N+]2(C)CCOCC2)cc1`, -0.9%. With `O=C(O)CSc1nnc(Cn2nnc3ccccc32)n1CCc1ccccc1`, the inhibition is -12.5%. `COc1ccc2c(c1)Cc1sc(NC(=O)c3ccccc3)nc1-2`: the inhibition was 3.2%. With `COC(=O)c1cccc(NC(=O)CCc2cc(OC)c(OC)c(OC)c2)c1`, the inhibition is -5.4%. Take `COc1ccc(NC(=O)CSc2nnc(Cn3cnc4ccccc43)o2)cc1`: the inhibition is 4.8%.

With `COc1ccc(-c2nnn(CC#N)n2)cc1OC`, the inhibition was -3.6%.

With `Cc1ccc(NC(=O)CSc2n[nH]c(-c3ccco3)n2)c(C)c1`, the inhibition was -4%. To `C(=Nc1cccc2c(N=Cc3ccco3)cccc12)c1ccco1` belongs 82.9% (active). Take `CC(C)(C)CC(C)(C)NC(=S)Nc1ccc2nc(-c3ccccn3)c(-c3ccccn3)nc2c1`: the inhibition is -21.7%. For `Cc1c(NC(=O)CCC2CCCCC2)c(=O)n(-c2ccccc2)n1C`, the inhibition is -13.7%. Take `Nc1nnc(-c2ccncc2)s1`: the inhibition was 13.4%. `COC(=O)C(N)Cc1ccc(O)cc1` (stereo unspecified): the inhibition is -4.5%.

For the compound `Cc1cccc(NCc2ccccc2O)c1C`, the inhibition is 29%. Take `O=C(CSc1nnnn1-c1ccc(F)cc1)NC1CCCCC1`: the inhibition was 15.6%. As to `CC(c1nc2ccccc2o1)N1C(=O)c2ccccc2C1=O` (stereo unspecified), the inhibition is 66.9% (active). Consider `Cc1cccc(C(=O)CC(=O)c2cc(Cl)ccc2O)c1`, for which the inhibition is 5.2%. With `Oc1cccc(C=NCc2ccccc2)c1O`, the inhibition is 49.6%. Consider `CCCCCN(C(=O)NC(=O)Nc1nncs1)S(C)(=O)=O`, for which the inhibition was -0.4%. Consider `Oc1ccc(Br)cc1C=Nc1ccc2c3c(cccc13)CC2`, for which the inhibition is 38.4%. Turning to `CCCNC(=S)Nc1ccc2nc(-c3ccccn3)c(-c3ccccn3)nc2c1`, the inhibition was 26.5%. As for `Cc1cccc(NC(=O)C2CCN(S(=O)(=O)c3c(C)noc3/C=C/c3ccco3)CC2)n1`, the inhibition is -3.8%.

For `COc1ccccc1NC(C)C(=O)Nc1ccc(C(C)=O)cc1` (stereo unspecified), the inhibition was 19.5%.

Take `Nc1ncnc2nc(SCc3ccccc3)[nH]c12`: the inhibition is 9.5%.

For the compound `CCOC(=O)C1=C(N)Oc2cc(C)n(C)c(=O)c2C1c1ccncc1` (stereo unspecified), the inhibition is 10%. Regarding `Cc1ccc(-c2nc3ccccc3c(=O)n2NC(=S)N(C)C)cc1`, the inhibition is 16.6%. In the case of `Cc1sc(NC(=O)c2ccccc2)c(C(=O)NCCN(C)C)c1C` it was -8.6%; in that of `CCO/C=N/c1c(C#N)c2c(c(=S)n1C)COC(C)(C)C2`, 5.8%; in that of `CCN(CC)S(=O)(=O)c1ccc(NC(=O)COC(=O)CNS(=O)(=O)/C=C/c2ccccc2)cc1`, 5.2%. In the case of `CCOC(=O)c1sc(=S)n(-c2cc(OC)ccc2OC)c1N`, the inhibition is 65.3% (active). To `Cc1ccccc1-n1nnnc1SCc1ncc(-c2ccccc2)o1` belongs 5.3%; to `CCOc1ccc(S(=O)(=O)Nc2ccc(O)c(Sc3ncn[nH]3)c2)cc1`, 3.2%; to `COc1cccc(/C=N/NC(=O)C(=O)N/N=C/c2cccc(OC)c2OC)c1OC`, -0.6%. As to `Cc1cccc(-n2c3nc(=O)[nH]c(=O)c-3cc3c(C)nn(-c4ccccc4)c32)c1`, the inhibition was 6.4%.

In the case of `CCOC(=O)C1CCCN(c2cc(NCCCO)c([N+](=O)[O-])c3nonc23)C1` (stereo unspecified), the inhibition was 32.9%. With `O=[N+]([O-])c1cc(-c2cnc3ccccc3n2)ccc1Oc1ccc(Cl)cc1`, the inhibition is 5.9%. For the compound `COc1cccc(C(c2sc3ncnn3c2O)N2CCc3ccccc3C2)c1` (stereo unspecified), the inhibition is 40.6%. As for `O=C(NN=C1CCCC1)c1sc2ccccc2c1Cl`, the inhibition is -19.6%.

On to `O=C(OC(C(=O)NCc1ccco1)C(OC(=O)c1ccccc1)C(=O)NCc1ccco1)c1ccccc1` (stereo unspecified), for which the inhibition is -6.4%.

Regarding `CN1C(=O)/C(=C/C=C2/CCCN2C)N(C)C1=S`, the inhibition was 35.8%.

As for `O=C1c2ccccc2C(=O)N1CCCCN(C(=O)c1cc2ccccc2oc1=O)c1ccc(F)cc1F`, the inhibition is 11.5%. Regarding `Cc1oc2c(O)c(O)ccc2c(=O)c1-c1cnn(-c2ccccc2)c1`, the inhibition was 79.5% (active). As to `CCOC(=O)c1c(C)oc2c1c(CN1CCN(C(=O)OCC)CC1)c(O)c1ccccc12`, the inhibition was 25.1%. For the compound `O=C(N/N=C/c1ccncc1)c1nc(-c2ccccc2)n2c1CCCCC2`, the inhibition is 5.7%. For `N#C/C(=C\c1ccccc1)C(=O)NC(=O)Oc1ccccc1`, the inhibition is 11.3%. In the case of `O=C1NCCCC2c3c(cc(Br)c(O)c3Br)OC12N1CCCCC1` (stereo unspecified) it was 24.7%; in that of `CCOC(=O)C1=C(C)NC(=O)NC1c1c(C)nn(-c2ccccc2)c1Cl` (stereo unspecified), 53.9% (active). Regarding `Cc1ccc(C2CC(c3ccccc3)=NN2C(=S)Nc2ccccc2)o1` (stereo unspecified), the inhibition is 53% (active).

With `Oc1ccc(-c2csc(-c3ccccc3)n2)cc1O`, the inhibition was 62.6% (active). Regarding `CC1=C(C)C(=O)C(CCCCC#CCCCC#CCO)=C(C)C1=O`, the inhibition was -13.9%. As to `COc1ccc(CCNC(=O)CSc2ccc3ccccc3c2)cc1OC`, the inhibition was 1.7%.

As to `c1ccc(OCc2nnc3n2N=C(c2ccccc2)CS3)cc1`, the inhibition is 47.7%. Take `COc1ccc(OC)c(-c2c3cc(O)c(=O)cc-3oc3cc(O)c(O)cc23)c1`: the inhibition was 61.1% (active).

On to `O=C1c2ccccc2C(=O)N1c1ccc(-c2nc3ccccc3o2)cc1`, for which the inhibition was -2.8%. With `Cc1cc(=O)n(-c2ccc(C(=O)O)cc2)[nH]1`, the inhibition is -22.8%. Consider `O=C(COC(=O)C(Cc1ccccc1)NC(=O)c1ccc(Cl)cc1)c1ccc(Cl)cc1` (stereo unspecified), for which the inhibition is 111% (active).

Regarding `COc1ccccc1N1C(=N)S/C(=C\c2ccc(-c3ccccc3C(=O)O)o2)C1=O`, the inhibition was -36.9%. `O=C(CN1C(=O)C2C3C=CC(C3)C2C1=O)Nc1ccc(F)cc1` (stereo unspecified): the inhibition was 0.9%.

The term inhibition denotes the relative decrease from the control value, in per cent.
